{"source": "paper PMC7862700", "about": "“An all-to-all approach to the identification of sequence-specific readers for epigenetic DNA modifications on cytosine”", "assay_in_all_cases": "DAPPL (digital affinity profiling via proximity ligation, sequencing); 10 mM Tris-HCl pH 7.5, 50 mM NaCl, 1 mM DTT, 4% glycerol, room temperature, 30 min; GST-TFs on glutathione beads, 16-mer random dsDNA library, 0.1% formaldehyde crosslink after washing; high values mean tight binding", "key": {"FLI1": {"target": "T1, FLI1 (Homo sapiens, UniProt Q01543 1-452)", "T1 sequence": "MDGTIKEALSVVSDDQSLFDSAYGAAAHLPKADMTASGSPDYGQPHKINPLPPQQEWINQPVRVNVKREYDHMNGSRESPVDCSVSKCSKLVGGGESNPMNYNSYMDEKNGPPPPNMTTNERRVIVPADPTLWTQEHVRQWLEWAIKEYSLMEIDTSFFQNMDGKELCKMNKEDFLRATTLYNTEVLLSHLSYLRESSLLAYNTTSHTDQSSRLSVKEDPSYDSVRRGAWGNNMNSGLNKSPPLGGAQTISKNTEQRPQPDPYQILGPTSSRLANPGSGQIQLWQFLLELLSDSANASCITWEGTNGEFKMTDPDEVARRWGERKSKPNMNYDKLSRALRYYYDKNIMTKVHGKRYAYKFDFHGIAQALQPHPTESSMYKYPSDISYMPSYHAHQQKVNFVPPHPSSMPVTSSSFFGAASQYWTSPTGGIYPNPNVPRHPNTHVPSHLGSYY", "conditions": "protein: recombinant; tags: N-terminal GST; dsDNA, one strand shown", "outline": "(§1)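 The binding signal reported is, for every hexamer, its read frequency for a factor over its read frequency for the tag-only sample. Reads came from pools of yeast-expressed, GST-fused human transcription factors on glutathione beads, barcoded with DNA and mixed with that sample, which were incubated with 200 nmole of a random double-stranded 16-mer DNA library in Tris/NaCl/DTT/glycerol buffer at room temperature for 30 min. After washing, the pools were crosslinked with 0.1% formaldehyde, proximity-ligated with BsaI/T4 ligase for 1 h at 37 °C, PCR-amplified and sequenced on an Illumina NextSeq500.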"}, "ELK1": {"target": "T2, ELK1 (Homo sapiens, UniProt P19419 1-428)", "T2 sequence": "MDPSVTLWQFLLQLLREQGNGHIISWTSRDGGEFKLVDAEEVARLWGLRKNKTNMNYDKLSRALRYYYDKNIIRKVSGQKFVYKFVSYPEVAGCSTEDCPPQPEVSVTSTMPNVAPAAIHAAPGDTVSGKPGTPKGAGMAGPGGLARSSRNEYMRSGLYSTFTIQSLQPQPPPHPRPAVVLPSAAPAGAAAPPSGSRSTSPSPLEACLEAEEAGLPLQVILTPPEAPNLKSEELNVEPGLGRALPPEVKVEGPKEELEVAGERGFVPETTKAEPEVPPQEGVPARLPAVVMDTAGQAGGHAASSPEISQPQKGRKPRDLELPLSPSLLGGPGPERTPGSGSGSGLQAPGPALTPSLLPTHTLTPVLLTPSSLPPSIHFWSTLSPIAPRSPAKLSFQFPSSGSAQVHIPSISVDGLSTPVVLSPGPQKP", "conditions": "protein: recombinant; tags: N-terminal GST; dsDNA, one strand shown", "outline": "as §1"}, "GABPA": {"target": "T3, GABPA (Homo sapiens, UniProt Q06546 1-454)", "T3 sequence": "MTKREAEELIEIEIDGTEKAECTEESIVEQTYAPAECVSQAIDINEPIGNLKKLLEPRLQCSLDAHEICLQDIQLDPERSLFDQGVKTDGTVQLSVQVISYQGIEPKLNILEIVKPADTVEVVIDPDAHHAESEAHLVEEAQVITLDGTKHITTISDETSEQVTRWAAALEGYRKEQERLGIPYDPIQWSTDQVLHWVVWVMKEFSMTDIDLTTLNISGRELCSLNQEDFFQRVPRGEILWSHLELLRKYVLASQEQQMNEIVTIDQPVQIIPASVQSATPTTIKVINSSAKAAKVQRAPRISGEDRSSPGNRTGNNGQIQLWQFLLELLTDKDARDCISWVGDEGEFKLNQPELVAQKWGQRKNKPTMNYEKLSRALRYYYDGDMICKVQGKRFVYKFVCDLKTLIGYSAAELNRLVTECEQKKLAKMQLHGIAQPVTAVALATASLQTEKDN", "conditions": "protein: recombinant; tags: N-terminal GST; dsDNA, one strand shown", "outline": "as §1"}, "ELF1": {"target": "ELF1 (Homo sapiens, UniProt P32519 1-619)", "sequence (P32519 whole entry)": "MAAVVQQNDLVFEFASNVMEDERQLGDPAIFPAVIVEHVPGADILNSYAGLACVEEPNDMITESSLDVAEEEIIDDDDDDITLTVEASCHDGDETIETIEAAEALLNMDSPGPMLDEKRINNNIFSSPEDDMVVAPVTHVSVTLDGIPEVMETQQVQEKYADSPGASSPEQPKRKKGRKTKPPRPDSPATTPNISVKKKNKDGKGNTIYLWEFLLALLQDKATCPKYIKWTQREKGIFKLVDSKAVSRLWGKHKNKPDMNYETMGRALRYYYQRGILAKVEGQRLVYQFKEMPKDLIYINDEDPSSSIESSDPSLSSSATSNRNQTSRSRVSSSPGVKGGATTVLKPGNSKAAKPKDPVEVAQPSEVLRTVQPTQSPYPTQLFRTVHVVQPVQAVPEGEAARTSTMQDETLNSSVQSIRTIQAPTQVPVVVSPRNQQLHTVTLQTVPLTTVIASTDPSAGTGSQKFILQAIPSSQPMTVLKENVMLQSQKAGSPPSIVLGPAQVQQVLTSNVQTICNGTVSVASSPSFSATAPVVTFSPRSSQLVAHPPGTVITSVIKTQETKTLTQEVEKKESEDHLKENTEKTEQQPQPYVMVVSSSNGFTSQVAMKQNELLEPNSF", "conditions": "protein: recombinant; tags: N-terminal GST; dsDNA, one strand shown", "outline": "as §1"}, "EHF": {"target": "T4, EHF (Homo sapiens, UniProt Q9NZC4 1-300)", "T4 sequence": "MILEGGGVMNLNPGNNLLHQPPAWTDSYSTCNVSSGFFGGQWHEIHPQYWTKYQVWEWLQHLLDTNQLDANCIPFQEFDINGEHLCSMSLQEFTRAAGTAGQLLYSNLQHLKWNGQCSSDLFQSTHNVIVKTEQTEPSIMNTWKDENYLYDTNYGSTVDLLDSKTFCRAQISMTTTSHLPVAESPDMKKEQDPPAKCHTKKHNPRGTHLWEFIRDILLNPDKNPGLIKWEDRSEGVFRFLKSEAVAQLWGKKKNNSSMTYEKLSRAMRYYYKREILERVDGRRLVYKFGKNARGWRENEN", "conditions": "protein: recombinant; tags: N-terminal GST; dsDNA, one strand shown", "outline": "as §1"}, "SPI1": {"target": "SPI1 (Homo sapiens, UniProt P17947 1-270)", "conditions": "protein: recombinant; tags: N-terminal GST; dsDNA, one strand shown", "outline": "as §1"}, "SPIB": {"target": "SPIB (Homo sapiens, UniProt Q01892 1-262)", "sequence (Q01892 whole entry)": "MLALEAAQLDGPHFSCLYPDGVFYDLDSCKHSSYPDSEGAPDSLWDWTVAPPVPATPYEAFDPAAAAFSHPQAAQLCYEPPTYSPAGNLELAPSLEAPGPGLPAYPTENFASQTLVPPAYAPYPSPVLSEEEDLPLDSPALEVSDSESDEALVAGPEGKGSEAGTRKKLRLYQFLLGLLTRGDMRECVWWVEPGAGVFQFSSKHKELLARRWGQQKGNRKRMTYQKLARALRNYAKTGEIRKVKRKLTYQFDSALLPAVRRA", "conditions": "protein: recombinant; tags: N-terminal GST; dsDNA, one strand shown", "outline": "as §1"}, "ELK3": {"target": "T5, ELK3 (Homo sapiens, UniProt P41970 1-407)", "T5 sequence": "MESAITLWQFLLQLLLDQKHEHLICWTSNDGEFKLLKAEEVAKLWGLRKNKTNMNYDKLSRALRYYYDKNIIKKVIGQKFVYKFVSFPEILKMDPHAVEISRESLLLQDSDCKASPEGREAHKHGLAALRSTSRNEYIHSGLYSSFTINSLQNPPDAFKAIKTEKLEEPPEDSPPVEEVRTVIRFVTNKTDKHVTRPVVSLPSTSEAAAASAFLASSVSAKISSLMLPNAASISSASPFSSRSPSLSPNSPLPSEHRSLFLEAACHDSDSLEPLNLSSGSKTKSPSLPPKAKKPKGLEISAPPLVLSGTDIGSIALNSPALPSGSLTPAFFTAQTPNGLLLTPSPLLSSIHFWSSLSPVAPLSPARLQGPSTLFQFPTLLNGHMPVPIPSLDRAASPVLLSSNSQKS", "conditions": "protein: recombinant; tags: N-terminal GST; dsDNA, one strand shown", "outline": "as §1"}, "FEV": {"target": "T6, FEV (Homo sapiens, UniProt Q99581 1-238)", "T6 sequence": "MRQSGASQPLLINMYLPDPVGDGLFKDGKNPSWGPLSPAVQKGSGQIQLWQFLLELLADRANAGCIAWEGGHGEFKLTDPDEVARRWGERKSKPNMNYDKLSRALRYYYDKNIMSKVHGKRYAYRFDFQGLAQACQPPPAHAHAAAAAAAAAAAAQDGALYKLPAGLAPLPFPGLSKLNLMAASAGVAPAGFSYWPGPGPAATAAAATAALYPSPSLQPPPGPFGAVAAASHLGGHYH", "conditions": "protein: recombinant; tags: N-terminal GST; dsDNA, one strand shown", "outline": "as §1"}, "ETV5": {"target": "ETV5 (Homo sapiens, UniProt P41161 1-510)", "sequence (P41161 whole entry)": "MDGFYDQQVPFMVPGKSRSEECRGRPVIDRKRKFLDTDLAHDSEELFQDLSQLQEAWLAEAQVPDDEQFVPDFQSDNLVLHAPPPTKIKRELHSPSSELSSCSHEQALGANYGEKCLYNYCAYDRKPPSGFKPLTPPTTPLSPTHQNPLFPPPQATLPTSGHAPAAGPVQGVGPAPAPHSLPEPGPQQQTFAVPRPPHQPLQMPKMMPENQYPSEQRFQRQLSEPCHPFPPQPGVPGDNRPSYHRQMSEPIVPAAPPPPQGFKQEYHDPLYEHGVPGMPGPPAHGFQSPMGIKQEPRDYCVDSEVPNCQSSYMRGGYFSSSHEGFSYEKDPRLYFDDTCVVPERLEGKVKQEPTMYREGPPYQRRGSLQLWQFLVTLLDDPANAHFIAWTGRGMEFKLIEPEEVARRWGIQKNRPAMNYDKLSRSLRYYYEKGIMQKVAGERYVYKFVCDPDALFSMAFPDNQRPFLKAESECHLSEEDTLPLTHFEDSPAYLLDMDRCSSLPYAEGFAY", "conditions": "protein: recombinant; tags: N-terminal GST; dsDNA, one strand shown", "outline": "as §1"}, "HSF1": {"target": "HSF1 (Homo sapiens, UniProt Q00613 1-529)", "sequence (Q00613 whole entry)": "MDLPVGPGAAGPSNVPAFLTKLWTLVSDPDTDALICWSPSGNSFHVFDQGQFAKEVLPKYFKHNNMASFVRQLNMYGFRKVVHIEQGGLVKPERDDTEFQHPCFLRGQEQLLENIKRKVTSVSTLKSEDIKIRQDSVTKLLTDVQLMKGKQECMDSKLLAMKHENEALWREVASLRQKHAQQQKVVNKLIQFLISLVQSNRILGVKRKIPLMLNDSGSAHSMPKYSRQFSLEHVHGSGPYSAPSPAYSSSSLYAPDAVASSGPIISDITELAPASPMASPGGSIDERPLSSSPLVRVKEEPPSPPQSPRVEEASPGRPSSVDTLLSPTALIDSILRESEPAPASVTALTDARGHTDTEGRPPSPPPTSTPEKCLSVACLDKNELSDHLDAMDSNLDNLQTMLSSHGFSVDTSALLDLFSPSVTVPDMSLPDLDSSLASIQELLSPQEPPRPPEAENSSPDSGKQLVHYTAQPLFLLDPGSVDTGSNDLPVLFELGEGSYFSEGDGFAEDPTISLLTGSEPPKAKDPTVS", "conditions": "protein: recombinant; tags: N-terminal GST; chain copies: 3; dsDNA, one strand shown", "outline": "as §1"}, "SPIC": {"target": "T7, SPIC (Homo sapiens, UniProt Q8N5J4 1-248)", "T7 sequence": "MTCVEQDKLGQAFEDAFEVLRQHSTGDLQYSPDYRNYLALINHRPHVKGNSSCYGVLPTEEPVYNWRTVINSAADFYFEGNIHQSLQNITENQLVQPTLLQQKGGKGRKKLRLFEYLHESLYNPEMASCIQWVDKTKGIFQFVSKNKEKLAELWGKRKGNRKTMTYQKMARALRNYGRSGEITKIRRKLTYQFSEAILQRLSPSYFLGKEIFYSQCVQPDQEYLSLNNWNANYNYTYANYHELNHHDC", "conditions": "protein: recombinant; tags: N-terminal GST; dsDNA, one strand shown", "outline": "as §1"}, "ELF4": {"target": "ELF4 (Homo sapiens, UniProt Q99607 1-663)", "sequence (Q99607 whole entry)": "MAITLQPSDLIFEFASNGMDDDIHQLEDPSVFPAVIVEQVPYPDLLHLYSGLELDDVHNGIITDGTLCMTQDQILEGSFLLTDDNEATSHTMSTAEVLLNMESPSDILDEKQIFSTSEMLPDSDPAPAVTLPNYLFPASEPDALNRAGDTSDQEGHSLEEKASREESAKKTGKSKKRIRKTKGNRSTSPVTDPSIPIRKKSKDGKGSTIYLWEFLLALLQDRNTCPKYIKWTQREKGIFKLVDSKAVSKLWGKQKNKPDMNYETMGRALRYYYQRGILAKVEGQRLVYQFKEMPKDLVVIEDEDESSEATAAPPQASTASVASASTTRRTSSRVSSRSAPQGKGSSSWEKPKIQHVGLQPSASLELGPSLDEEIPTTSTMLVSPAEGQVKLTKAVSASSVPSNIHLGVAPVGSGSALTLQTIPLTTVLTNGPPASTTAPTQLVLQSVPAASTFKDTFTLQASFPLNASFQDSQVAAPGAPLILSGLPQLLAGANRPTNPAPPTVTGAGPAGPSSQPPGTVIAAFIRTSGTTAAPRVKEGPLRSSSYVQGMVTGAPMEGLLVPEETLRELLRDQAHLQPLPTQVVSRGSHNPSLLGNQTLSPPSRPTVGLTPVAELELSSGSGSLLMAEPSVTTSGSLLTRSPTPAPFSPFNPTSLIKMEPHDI", "conditions": "protein: recombinant; tags: N-terminal GST; dsDNA, one strand shown", "outline": "as §1"}, "ELK4": {"target": "T8, ELK4 (Homo sapiens, UniProt P28324-2 1-405)", "T8 sequence": "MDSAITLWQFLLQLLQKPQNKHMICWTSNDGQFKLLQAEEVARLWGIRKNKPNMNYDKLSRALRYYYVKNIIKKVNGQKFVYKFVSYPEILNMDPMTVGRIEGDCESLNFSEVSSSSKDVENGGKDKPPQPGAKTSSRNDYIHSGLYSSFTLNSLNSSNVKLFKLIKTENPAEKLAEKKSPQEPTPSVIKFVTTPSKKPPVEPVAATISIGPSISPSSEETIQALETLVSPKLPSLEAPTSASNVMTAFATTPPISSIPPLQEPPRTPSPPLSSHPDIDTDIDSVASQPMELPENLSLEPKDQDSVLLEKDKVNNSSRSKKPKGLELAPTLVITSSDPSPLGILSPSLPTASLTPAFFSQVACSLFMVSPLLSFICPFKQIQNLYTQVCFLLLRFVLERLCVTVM", "conditions": "protein: recombinant; tags: N-terminal GST; dsDNA, one strand shown", "outline": "as §1"}, "ETV2": {"target": "T9, ETV2 (Homo sapiens, UniProt O00321 1-342)", "T9 sequence": "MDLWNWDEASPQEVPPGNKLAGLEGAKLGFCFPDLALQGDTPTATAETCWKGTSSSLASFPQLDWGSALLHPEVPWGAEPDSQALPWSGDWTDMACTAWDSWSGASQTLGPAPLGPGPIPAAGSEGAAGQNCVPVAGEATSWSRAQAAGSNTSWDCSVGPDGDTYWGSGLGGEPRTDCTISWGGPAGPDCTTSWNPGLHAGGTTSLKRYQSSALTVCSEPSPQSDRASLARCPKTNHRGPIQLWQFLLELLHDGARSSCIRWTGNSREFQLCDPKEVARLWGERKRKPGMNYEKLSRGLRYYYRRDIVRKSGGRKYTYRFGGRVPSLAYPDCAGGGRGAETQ", "conditions": "protein: recombinant; tags: N-terminal GST; dsDNA, one strand shown", "outline": "as §1"}, "ELF3": {"target": "T10, ELF3 (Homo sapiens, UniProt P78545 1-371)", "T10 sequence": "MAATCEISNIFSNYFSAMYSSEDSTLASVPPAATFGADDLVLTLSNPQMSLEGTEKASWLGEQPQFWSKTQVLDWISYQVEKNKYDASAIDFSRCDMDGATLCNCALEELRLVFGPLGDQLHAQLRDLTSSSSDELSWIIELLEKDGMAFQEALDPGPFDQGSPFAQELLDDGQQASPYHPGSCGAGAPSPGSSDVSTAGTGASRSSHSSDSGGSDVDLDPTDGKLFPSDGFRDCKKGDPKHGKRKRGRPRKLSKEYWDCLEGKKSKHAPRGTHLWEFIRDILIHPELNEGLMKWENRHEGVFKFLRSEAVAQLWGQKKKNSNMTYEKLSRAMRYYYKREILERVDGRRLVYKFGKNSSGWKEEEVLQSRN", "conditions": "protein: recombinant; tags: N-terminal GST; dsDNA, one strand shown", "outline": "as §1"}, "CRX": {"target": "CRX (Homo sapiens, UniProt O43186 1-299)", "sequence (O43186 whole entry)": "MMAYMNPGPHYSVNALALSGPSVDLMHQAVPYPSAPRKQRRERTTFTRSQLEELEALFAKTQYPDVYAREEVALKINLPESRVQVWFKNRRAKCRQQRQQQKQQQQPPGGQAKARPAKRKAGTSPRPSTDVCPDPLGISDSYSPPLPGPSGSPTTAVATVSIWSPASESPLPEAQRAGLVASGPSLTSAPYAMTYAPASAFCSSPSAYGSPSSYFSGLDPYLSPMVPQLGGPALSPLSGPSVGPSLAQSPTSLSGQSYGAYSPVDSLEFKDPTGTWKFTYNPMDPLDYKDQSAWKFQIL", "conditions": "protein: recombinant; tags: N-terminal GST; dsDNA, one strand shown", "outline": "as §1"}, "ETV1": {"target": "ETV1 (Homo sapiens, UniProt P50549 1-477)", "sequence (P50549 whole entry)": "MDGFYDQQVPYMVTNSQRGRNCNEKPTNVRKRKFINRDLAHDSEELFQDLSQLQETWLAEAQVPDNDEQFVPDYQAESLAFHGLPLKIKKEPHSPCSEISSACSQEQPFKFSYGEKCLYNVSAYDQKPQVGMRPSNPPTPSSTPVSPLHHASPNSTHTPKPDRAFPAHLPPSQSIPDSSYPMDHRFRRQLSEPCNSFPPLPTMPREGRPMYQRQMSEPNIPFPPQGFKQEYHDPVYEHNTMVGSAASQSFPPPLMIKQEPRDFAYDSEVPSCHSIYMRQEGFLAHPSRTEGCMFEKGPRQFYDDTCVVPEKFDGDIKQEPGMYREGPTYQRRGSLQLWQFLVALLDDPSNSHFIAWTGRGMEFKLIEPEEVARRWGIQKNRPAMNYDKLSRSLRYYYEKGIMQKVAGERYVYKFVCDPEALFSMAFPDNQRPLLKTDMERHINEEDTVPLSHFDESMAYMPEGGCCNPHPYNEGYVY", "conditions": "protein: recombinant; tags: N-terminal GST; dsDNA, one strand shown", "outline": "as §1"}}}
{"sequence": "TAATCG", "values": [{"measurement": "binding signal", "setting": "FLI1", "value": "1.07 fold enrichment (6-mer frequency, TF over GST control)"}, {"measurement": "binding signal", "setting": "ELK1", "value": "1.09 fold enrichment (6-mer frequency, TF over GST control)"}, {"measurement": "binding signal", "setting": "GABPA", "value": "1.14 fold enrichment (6-mer frequency, TF over GST control)"}, {"measurement": "binding signal", "setting": "ELF1", "value": "1.04 fold enrichment (6-mer frequency, TF over GST control)"}, {"measurement": "binding signal", "setting": "EHF", "value": "1.07 fold enrichment (6-mer frequency, TF over GST control)"}, {"measurement": "binding signal", "setting": "SPI1", "value": "1.02 fold enrichment (6-mer frequency, TF over GST control)"}, {"measurement": "binding signal", "setting": "SPIB", "value": "1.04 fold enrichment (6-mer frequency, TF over GST control)"}, {"measurement": "binding signal", "setting": "ELK3", "value": "1.07 fold enrichment (6-mer frequency, TF over GST control)"}, {"measurement": "binding signal", "setting": "FEV", "value": "1.01 fold enrichment (6-mer frequency, TF over GST control)"}, {"measurement": "binding signal", "setting": "ETV5", "value": "1.07 fold enrichment (6-mer frequency, TF over GST control)"}, {"measurement": "binding signal", "setting": "HSF1", "value": "1.93 fold enrichment (6-mer frequency, TF over GST control)"}, {"measurement": "binding signal", "setting": "SPIC", "value": "1 fold enrichment (6-mer frequency, TF over GST control)"}, {"measurement": "binding signal", "setting": "ELF4", "value": "1.07 fold enrichment (6-mer frequency, TF over GST control)"}, {"measurement": "binding signal", "setting": "ELK4", "value": "1.1 fold enrichment (6-mer frequency, TF over GST control)"}, {"measurement": "binding signal", "setting": "ETV2", "value": "1.04 fold enrichment (6-mer frequency, TF over GST control)"}, {"measurement": "binding signal", "setting": "ELF3", "value": "1.07 fold enrichment (6-mer frequency, TF over GST control)"}, {"measurement": "binding signal", "setting": "CRX", "value": "2.89 fold enrichment (6-mer frequency, TF over GST control)"}, {"measurement": "binding signal", "setting": "ETV1", "value": "1.01 fold enrichment (6-mer frequency, TF over GST control)"}]}
